High-throughput results (PubChem BioAssay)
Rows were chosen to be rich in hits. Some 1.2% of all compounds tested hit in one or more screens of this group.
TrxR1 substrate – rat thioredoxin reductase 1 substrate activity; AID 588456; Potency, µM (series often up to 114 µM), for the others: at the top dose activity change, negative = substrate turnover; purified TrxR1 substrate turnover, NADPH consumption readout; 390,000 tested, 0.01% active; O89049; also: nearly all actives have a fitted effect of over 50% in size
Target sequence (O89049 whole entry, looked up): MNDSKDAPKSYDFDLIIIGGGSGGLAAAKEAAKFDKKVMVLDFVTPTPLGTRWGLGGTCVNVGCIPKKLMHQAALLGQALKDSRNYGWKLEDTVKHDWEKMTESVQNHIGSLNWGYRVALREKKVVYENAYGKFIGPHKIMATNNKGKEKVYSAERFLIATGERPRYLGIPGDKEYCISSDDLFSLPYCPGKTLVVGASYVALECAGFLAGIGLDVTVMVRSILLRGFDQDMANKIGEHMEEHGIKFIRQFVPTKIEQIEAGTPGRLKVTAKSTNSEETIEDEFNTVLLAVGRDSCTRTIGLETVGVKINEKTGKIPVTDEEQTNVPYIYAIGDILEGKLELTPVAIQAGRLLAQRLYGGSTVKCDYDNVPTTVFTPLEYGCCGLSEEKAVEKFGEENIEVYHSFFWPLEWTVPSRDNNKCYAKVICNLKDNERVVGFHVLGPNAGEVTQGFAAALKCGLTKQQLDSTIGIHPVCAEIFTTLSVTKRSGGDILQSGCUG
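Rat TrxR1, dispensed at 90 nM, was prereduced with 400 uM NADPH (final) for 5 min at ~22 deg C, then incubated with compound 15 min before 400 uM selenite. A first-read NADPH fluorescence drop versus no-compound background flagged substrates.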
TrxR1 inh – inhibitors of rat thioredoxin reductase 1 | O89049 | recombinant rTrxR1, NADPH fluorescence consumption, selenite substrate | Potency, µM (series often up to 114 µM), for the others: at the highest dose activity change, negative = inhibition, actives largely listed as inhibitors | 390,000 tested, 1% active; also: nearly all actives have a fitted effect of over 65% in size
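Rat TrxR1 (90 nM in the dispensed reagent) was pre-reduced with 400 uM NADPH for 5 min at room temperature, then incubated with compound for 15 min. After 400 uM selenite was added, NADPH fluorescence (Ex 340/Em 450 nm) was followed for 8 min.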
mIDH1 inhibitor – human IDH1 R132H inhibition; O75874; IDH1-R132H enzyme, NADPH consumption, diaphorase/resazurin fluorescence; Potency, µM (doses to about 76.6 µM), for the others: at the top dose activity change, negative = inhibition, hits mostly inhibitors; 390,000 tested, 0.093% active; AID 602179; also: nearly all actives have a fitted effect of over 65% in size
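IDH1-R132H (0.5 ug/mL) preincubated 30 min with compound, then NADPH (0.016 mM) and alpha-KG (2 mM) added; 80 min at RT, pH 7.5. Remaining NADPH coupled via diaphorase/resazurin to fluorescence (540/590 nm); concentration-response curves normalized to no-enzyme control.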
GLS inh – glutaminase GLS (human) inhibition | O94925 | GLS enzymatic activity, qHTS titration | Potency, µM (highest dose often 45.5 µM), for the others: at the highest dose activity change, negative = inhibition, most hits filed as inhibitors | 410,000 tested, 0.21% active
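Enzyme dispensed in phosphate buffer (45 mM, pH 8.2, 0.02% Tween-20), compounds pinned in, then 1 mM L-glutamine solution and the glutamate oxidase–HRP–Amplex Red mix added; fluorescence read immediately and again after 30 min at room temperature.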
An asterisk follows results filed as active; ? = inconclusive; · = no result shown; [ ] = remark or other dose. Calls follow the shape of the dose curve; as a rule, active = well fitted curve in the direction sought with a large enough effect; inconclusive = small, poorly fitted or top-dose-only effect, or another doubt; inactive = no such curve, though single readings can be large; an effect the other way counts as inactive or inconclusive. % is scaled to controls: 0 for no effect and ±100 for the full control effect; potency is read from the fitted curve at half-maximal effect.

SMILES	TrxR1 substrate	TrxR1 inh	mIDH1 inhibitor	GLS inh
C=CCN1CC[C@]23c4c5ccc(O)c4O[C@H]2[C@@H](O)C=C[C@H]3[C@H]1C5	·	·	·	46.5%
CCN(CC)c1ccc(/C=C/[N+](=O)[O-])cc1	-7.6%	?	2.9%	3.3%
CC1=CC2OC3CC4OC(=O)C=CC=CC(=O)OCCC(C)C(O)C(=O)OCC2(CC1O)C4(C)C31CO1 (centres undefined)	2.1%[11.4 µM]	5.5%[11.4 µM]	-2.5%	-0.6%
C/C1=C\[C@@H](C)C/C=C/[C@H]2[C@@H]3O[C@]3(C)[C@@H](C)[C@H]3[C@H](Cc4c[nH]c5ccccc45)NC(=O)[C@]32C(=O)/C=C/C(=O)[C@@H]1O	2.1%	?	-4.1%	-25.8%
CC[C@H](OC(C)=O)C(C[C@H](C)NC)(c1ccccc1)c1ccccc1	·	·	·	5.0%[99.4 µM]
COC(=O)Cn1cc(C=C2C(=O)NC(=O)NC2=O)c2ccccc21	-2.3%	?	8.0%	-4.3%
O=C1NC(=O)N(c2ccccc2)C(=O)/C1=C/c1ccoc1	-3.8%[57.1 µM]	?	-9.8%	?
CC(C)c1ccc(N2C(=O)NC(=O)/C(=C\c3cnc(-c4ccccc4)nc3)C2=O)cc1	8.0%[57.1 µM]	10µM*	-4.4%	?
COc1cccc(N2C(=O)NC(=O)/C(=C/c3ccc4c(c3)Cc3ccccc3-4)C2=O)c1	13.7%	14.1µM*	-5.2%	30.1%
Cc1cccc(N2C(=O)NC(=O)/C(=C\c3cnc(-c4ccccc4)nc3)C2=O)c1	-2.5%	10µM*	-6.4%	1.0%
CCCC(=O)NC(Oc1ccccc1Cl)C(Cl)(Cl)Cl (centres undefined)	4.1%	15.8µM*	4.1%	22.0%
COc1cc(/C=C2/C(=O)NC(=O)N(c3ccccc3)C2=O)ccc1O	-20.1%	44.7µM*	2.7%	19.6%
CC(C)N1C(=O)/C(=C/C=C/c2ccco2)C(=O)N(Cc2ccco2)C1=O	-14.6%	-66.3%	-0.8%	?
Cc1ccc(-n2c(-c3nn(C)c(C)c3Cl)n[nH]c2=S)cc1	-10.7%	39.8µM*	3.0%	-6.9%
COc1cc(C(c2c(C)[nH]n(-c3ccccc3)c2=O)c2c(C)[nH]n(-c3ccccc3)c2=O)cc(OC)c1OC	-5.8%	?	-0.3%	-1.1%
O=C(NCc1ccccc1)c1cccc(Nc2nc3ccccc3n3nnnc23)c1	125.8%	134.3%	0.9%	0.6%
COc1ccccc1-n1c(O)c(/C=N/NC(=S)Nc2ccccc2)c(=O)[nH]c1=S	1.5%	10µM*	0.9%	25.8%
COc1nn(CSP(=S)(OC)OC)c(=O)s1	·	·	·	22.3%[99.4 µM]
COc1ccc(/C=C2/C(=O)NC(=S)N(C3CC3)C2=O)cc1CN1C(=O)c2ccccc2C1=O	-0.7%	?	-2.6%	?
CC(C)c1ccc(N2C(=O)NC(=O)/C(=C\C=C\c3ccco3)C2=O)cc1	-4.9%	-22.1%	0.0%	-13.7%
Cc1[nH]n(-c2ccccc2)c(=O)c1C(c1cccc([N+](=O)[O-])c1O)c1c(C)[nH]n(-c2ccccc2)c1=O	-6.9%[57.1 µM]	-24.5%[57.1 µM]	-15.1%	10µM*
Cc1ccc2c(c1)[C@]13CCCC[C@@H]1[C@@H](C2)N(C)CC3	·	·	·	-2.2%
CC[C@@H](CO)Nc1nc(NCc2ccccc2)c2ncn(C(C)C)c2n1	0.7%[57.1 µM]	5.3%[57.1 µM]	·	·
Cc1ccc(N2C(=O)NC(=O)/C(=C/c3cnc(-c4ccccc4)nc3)C2=O)cc1C	2.3%	6.31µM*	3.6%	-10.1%
CN(C)CCc1c[nH]c2cccc(O)c12	·	·	·	1.1%[99.4 µM]
SMILES	TrxR1 substrate	TrxR1 inh	mIDH1 inhibitor	GLS inh
Cc1c(N)nc([C@@H](CC(N)=O)NC[C@H](N)C(N)=O)nc1C(=O)N[C@H](C(=O)N[C@H](C)[C@H](O)[C@H](C)C(=O)N[C@@H](C(=O)NCCc1nc(-c2nc(C(=O)NCCC[S+](C)C)cs2)cs1)[C@H](C)O)[C@H](O[C@@H]1O[C@@H](CO)[C@@H](O)[C@H](O)[C@@H]1O[C@H]1O[C@H](CO)[C@H](O)[C@H](OC(N)=O)[C@@H]1O)c1cnc[nH]1	·	·	·	1.9%
CCCCCc1cc(O)c2c(c1)OC(C)(C)c1ccc(C)cc1-2	·	·	·	-7.3%
C=CCN1CCc2cccc3c2[C@H]1Cc1ccc(O)c(O)c1-3	18.4%[57.1 µM]	20µM*	-6.9%	?
CCN(CC)C(=O)[C@@H]1C=C2c3cccc4[nH]cc(c34)C[C@H]2N(C)C1	·	·	·	41.6%
CC1=CC2/C=C(\C)CCC(O)C(O)/C=C/C(=O)C23C(=O)NC(CC(C)C)C3C1C (centres undefined)	12.1%[57.1 µM]	15.8µM*	4.2%	-2.1%
NC(Cc1cc(O)c(O)cc1O)C(=O)O (centres undefined)	8.9%[57.1 µM]	10.6µM*	·	·
N#CC(C#N)=NNc1ccc([N+](=O)[O-])cc1	?	22.4µM*	0.0%	4.3%
O=C1NC(=O)N(c2ccccc2)C(=O)/C1=C/c1coc2ccc(O)cc2c1=O	-2.3%	22.4µM*	6.3%	11.7%
CCCc1[nH][nH]c(=O)c1C(c1ccc(Cl)cc1)C(C#N)C#N (centres undefined)	6.3%	3.16µM*	-8.1%	14.8%
O=C(c1ccc2nc(-c3ccco3)c(-c3ccco3)nc2c1)N1CCC2(CC1)OCCO2	3.2%	4.47µM*	2.4%	-10.9%
COc1cc(/C=C/[N+](=O)[O-])ccc1O	-8.2%	3.16µM*	-3.7%	20.5%
COc1ccc(/C=C2/C(=O)NC(=O)N(c3ccccc3)C2=O)cc1CN1C(=O)c2ccccc2C1=O	2.7%	25.1µM*	-0.5%	-5.0%
CN1C(=O)C(=Cc2ccccc2OS(=O)(=O)c2ccccc2)C(=O)N(C)C1=O	-1.7%	28.2µM*	18.2%	34.9%
CCOc1cc(/C=C2/C(=O)NC(=O)N(c3ccc(CC)cc3)C2=O)ccc1OC(=O)c1cccs1	-2.9%	17.8µM*	0.2%	?
CCCC(=O)NC(Oc1ccc(Cl)cc1Cl)C(Cl)(Cl)Cl (centres undefined)	3.6%[57.1 µM]	-69.9%[57.1 µM]	-6.5%	-1.0%
CCN1C(=O)C(=C/C=C/c2ccco2)C(=O)N(CC)C1=S	-0.8%	4.47µM*	-28.0%	7.08µM*
N[C@@H](Cc1cc(I)c(O)c(I)c1)C(=O)O	-3.3%	12.6µM*	3.7%	52.8%
COc1c(C=C2C(=O)NC(=O)NC2=O)c(CCN(C)C(=O)c2ccccc2)cc2c1OCO2	-0.6%	17.8µM*	19.3%	5.2%
COc1ccc(CC(=O)NC(=S)NNC(=O)COc2c(C)cccc2C)cc1	-15.5%	?	-1.4%	26.9%
O=C1NC(=O)N(c2ccc(Cl)cc2)C(=O)/C1=C/c1coc2ccc(O)cc2c1=O	1.6%	?	-7.3%	5.6%
CCN(CC)S(=O)(=O)c1ccc(NN=C(C#N)C#N)cc1	-11.5%	?	-29.6%	23.6%
CCn1c(O)c(/C=N/NC(=O)c2ccccc2)c(=O)[nH]c1=S	-7.1%	-3.1%	-4.1%	16.7%
CC1=CC2OC3CC4OC(=O)C=CC=CC(C(C)O)OCC(O)C(C)CC(=O)OCC2(CC1O)C4(C)C31CO1 (centres undefined)	1.5%	44.7µM*	-0.1%	-8.5%
